Assay outcomes as filed in PubChem BioAssay.
C diff HTS – C. difficile growth inhibitors, primary screen, HTS; 86,000 tested, 0.25% active; growth activity, negative = inhibition, % at 16 µg/mL (by protocol); Clostridium difficile clinical isolate growth, OD600, 24 h; stronger effect = lower value;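 active = mean growth activity at or below -80% and every replicate also at or below -80%; inconclusive = mean at or below -80% but some replicate above -80%; inactive = mean growth activity above -80%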;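 note: 0% = DMSO wells and -100% = levofloxacin 16 µg/mL wells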
T cruzi growth-1 – T. cruzi intracellular proliferation inhibitors, primary screen, cell-based, beta-gal Tulahuen parasites, NIH3T3 host, luminescence. T. cruzi beta-gal in NIH3T3, GalScreen luminescence, 90 h. inhibition, % at 8.34 µM. 77,000 tested, 5.9% active;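 active = mean inhibition above about 93%, with at least 55% of replicates each passing it, limit read from the data, passing the limit was not always enough; inconclusive = only one of those two conditions holds; inactive = neither condition holds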
T cruzi growth-2 – T. cruzi intracellular proliferation inhibitors, confirmation, cell-based, NIH3T3 host, beta-gal parasite, luminescence, cherry-pick. T. cruzi beta-gal in NIH3T3, GalScreen luminescence, 90 h. inhibition, % at 8.35 µM. shares compounds with T cruzi growth-1. 5,600 tested, 72% active. AID 651739, 2012;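 active = mean replicate inhibition above about 95% and at least 55% of replicates individually reaching it, limit read from the data; inconclusive = only one of the two criteria is met; inactive = neither criterion is met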
T cruzi growth-3 – inhibitors of intracellular T. cruzi replication, confirmation, NIH3T3 host cells, beta-gal parasites, cherry-pick, set 2. shares compounds with T cruzi growth-1. T. cruzi beta-gal in NIH3T3, GalScreen luminescence, 90 h. inhibition, % at 2.09 µM. 5,600 tested, 21% active. AID 651740, 2012;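 active = mean inhibition above about 95%, with at least 55% of replicates also reaching it, limit read from the data; inconclusive = meets just one of the two conditions; inactive = meets neither condition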;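 note: plate controls were neutral control median for no effect and positive control median for full effect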
3T3 cytotox – cytotoxicity in mouse NIH/3T3 fibroblasts, confirmation, cytotoxicity control for T. cruzi proliferation inhibitor project, cell-based, cherry-pick, single point; shares compounds with T cruzi growth-1; NIH/3T3 viability, CellTiter-Glo ATP luminescence, 90 h; cytotoxicity (signal decrease), % at 8.35 µM; 5,600 tested, 14% active;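 active = mean signal decrease across replicates above about 35% based on untreated-well scatter, with enough replicates individually passing, limit read from the data; inconclusive = no rule stated though some were filed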;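 note: 0% = median of neutral control wells and 100% = median of positive control wells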
3T3 cytotox 2 – NIH/3T3 fibroblast cytotoxicity, confirmation, cytotoxicity control, cell-based, cherry-pick, single point, set 2; AID 651744, 2012; inhibition, % at 24.9 µM; NIH/3T3 viability, CellTiter-Glo ATP luminescence, 90 h; shares compounds with T cruzi growth-1; 5,600 tested, 56% active;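 active = mean loss of cell viability signal at or above a set limit, and enough replicates individually reaching it; inconclusive = meets only the mean limit or only the replicate share; inactive = meets neither condition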;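 note: 0% = median of neutral control wells and 100% = median of positive control wells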
* marks the source's active call; other numbers are inactive results; ? = inconclusive; · = no result shown. The sample as a whole holds a higher share of hits than the screen did.

SMILES	C diff HTS	T cruzi growth-1	T cruzi growth-2	T cruzi growth-3	3T3 cytotox	3T3 cytotox 2
O=S(=O)(c1ccccc1)N1CCCCN2[C@H](CO)[C@H](c3ccc(C#Cc4cccnc4)cc3)[C@H]2C1	9	109*	114*	72	20	63*
COc1ccc(NC(=O)Nc2ccc3c(c2)C(=O)N([C@H](C)CO)C[C@@H](C)[C@@H](CN(C)Cc2ccc(Cl)c(Cl)c2)OCCCC[C@H](C)O3)cc1	5	126*	90	110*	2	5
C[C@@H]1CCCCO[C@H](CN(C)S(=O)(=O)c2ccc(Cl)cc2)[C@@H](C)CN([C@H](C)CO)C(=O)c2cc(NC(=O)C3CCCCC3)ccc2O1	0	36	·	·	·	·
C[C@@H]1CN([C@H](C)CO)C(=O)c2cc(NC(=O)Nc3ccc(C(F)(F)F)cc3)ccc2O[C@@H]1CN(C)Cc1ccc(-c2ccccc2)cc1	0	-27	·	·	·	·
C[C@@H]1CCCCO[C@@H](CN(C)S(C)(=O)=O)[C@H](C)CN([C@@H](C)CO)C(=O)c2cc(NC(=O)Nc3ccc(C(F)(F)F)cc3)ccc2O1	-2	33	·	·	·	·
CC(C)NC(=O)N1CCCCN2[C@H](CO)[C@@H](c3ccc(C#C[C@H](C)O)cc3)[C@H]2C1	6	31	·	·	·	·
C[C@H](CO)N1C[C@H](C)[C@H](CN(C)Cc2ccncc2)Oc2cc(-c3ccccc3F)ccc2S1(=O)=O	2	106*	93	91	59*	76*
COc1ccccc1NC(=O)N1CCCCN2[C@H](CO)[C@@H](c3ccc(-c4ccccc4)cc3)[C@@H]2C1	30	107*	108*	116*	24	105*
C[C@H](CO)N1C[C@H](C)[C@H](CN(C)CC2CCCCC2)Oc2ccc(NS(=O)(=O)c3ccccc3)cc2CC1=O	-15	21	·	·	·	·
O=C(c1cnccn1)N1CC[C@@H]2[C@H]1c1cc(-c3ccccc3F)ccc1N[C@@H]2CO	-7	100*	107*	28	20	44*
COc1ccc(S(=O)(=O)N(C)C[C@H]2OCCCC[C@H](C)Oc3ccc(NS(=O)(=O)c4ccc(Cl)cc4)cc3C(=O)N([C@@H](C)CO)C[C@H]2C)cc1	1	·	·	·	·	·
O=C(C[C@H]1CC[C@H]2[C@@H](COC[C@@H](O)CN2Cc2cc(F)ccc2F)O1)N[C@H]1CCN(Cc2ccccc2)C1	0	158*	86	52	-13	3
OC[C@@H]1[C@@H](c2ccc(-c3cccnc3)cc2)[C@@H]2CN(CC3CCOCC3)CCCCN12	-1	-47	·	·	·	·
CN1[C@@H]2c3ccc(-c4cccc(F)c4)c(=O)n3C[C@@H]2[C@@H](CO)[C@@H]1C(=O)NCc1ccccn1	-5	77	·	·	·	·
C[C@@H]1CCCCO[C@@H](CN(C)C(=O)Nc2ccc(C(F)(F)F)cc2)[C@H](C)CN([C@@H](C)CO)C(=O)c2cc(NC(=O)Nc3ccc(C(F)(F)F)cc3)ccc2O1	18	116*	99*	113*	-17	-25
Cc1ccc(S(=O)(=O)Nc2ccc3c(c2)C(=O)N([C@@H](C)CO)C[C@@H](C)[C@@H](CN(C)C(=O)Cc2ccccc2)OCCCC[C@H](C)O3)cc1	·	78	·	·	·	·
C[C@H](CO)N1C[C@H](C)[C@@H](CN(C)S(=O)(=O)c2cn(C)cn2)OCCCC[C@H](C)Oc2ccc(NC(=O)c3ccncc3)cc2C1=O	0	13	·	·	·	·
COc1cccc(-c2ccc3c(c2)O[C@H](CN(C)C(=O)C2CCC2)[C@@H](C)CN([C@H](C)CO)S3(=O)=O)c1	-3	52	·	·	·	·
CCCC(=O)Nc1ccc2c(c1)C(=O)N(C)C[C@@H](OC)[C@H](C)CN(C(=O)c1ccncc1)[C@H](C)CO2	-3	24	·	·	·	·
C[C@H](CO)N1C[C@H](C)[C@H](CN(C)CC2CC2)Oc2cc(C#Cc3ccccn3)ccc2S1(=O)=O	-6	21	·	·	·	·
C[C@H]1CN([C@@H](C)CO)C(=O)c2cc(NC(=O)Nc3ccc4c(c3)OCO4)ccc2O[C@@H]1CN(C)Cc1ccccc1	1	-16	·	·	·	·
CCCN(C)C[C@@H]1Oc2cc(C#Cc3ccccc3OC)ccc2S(=O)(=O)N([C@H](C)CO)C[C@@H]1C	11	97*	108*	81	21	107*
C[C@H]1CN([C@@H](C)CO)C(=O)c2cc(NS(=O)(=O)c3ccc(Cl)cc3)ccc2O[C@@H]1CN(C)Cc1ccc(Cl)c(Cl)c1	43	89	·	·	·	·
CCCC#Cc1cnc2c(c1)C(=O)N([C@@H](C)CO)C[C@@H](C)[C@@H](CN(C)S(C)(=O)=O)O2	-1	29	·	·	·	·
COc1ccc(S(=O)(=O)N2CCCCN3[C@H](C2)[C@@H](c2ccc(C#CC4CC4)cc2)[C@@H]3CO)cc1	30	107*	100*	108*	38*	77*
SMILES	C diff HTS	T cruzi growth-1	T cruzi growth-2	T cruzi growth-3	3T3 cytotox	3T3 cytotox 2
O=C(c1ccncc1)N1CCCCN2[C@H](CO)[C@@H](c3ccc(-c4ccccc4)cc3)[C@H]2C1	-2	67	·	·	·	·
CCCC#Cc1ccc([C@@H]2[C@@H](CO)N3CCCCN(S(=O)(=O)Cc4ccccc4)C[C@@H]23)cc1	34	84	·	·	·	·
CO[C@H]1CN(C)C(=O)c2cc(NC(=O)Nc3ccccc3F)ccc2OC[C@@H](C)N(C)C[C@@H]1C	·	-50	·	·	·	·
CN(C)CCCNC(=O)C[C@@H]1CC[C@H]2[C@@H](COC[C@H](O)CN2S(=O)(=O)c2ccc(F)cc2)O1	·	-17	·	·	·	·
C[C@H](CO)N1C[C@H](C)[C@H](CN(C)S(C)(=O)=O)Oc2c(NC(=O)C3CCOCC3)cccc2C1=O	-6	11	·	·	·	·
C[C@H](O)C#Cc1ccc2c(c1)O[C@H](CN(C)C(=O)Nc1ccccc1)[C@@H](C)CN([C@@H](C)CO)S2(=O)=O	0	70	·	·	·	·
N#Cc1cccc(-c2ccc3c(c2)[C@@H]2[C@@H](CCN2C(=O)c2ccc4c(c2)OCO4)[C@@H](CO)N3)c1	-10	88	·	·	·	·
Cc1ccc(S(=O)(=O)Nc2ccc3c(c2)C(=O)N([C@H](C)CO)C[C@H](C)[C@@H](CN(C)C(=O)c2ccncc2)OCCCC[C@H](C)O3)cc1	·	24	·	·	·	·
C[C@H]1CCCCO[C@H](CN(C)S(=O)(=O)c2ccc(Cl)cc2)[C@@H](C)CN([C@@H](C)CO)C(=O)c2cc(NC(=O)C3CCCCC3)ccc2O1	0	110*	110*	101*	2	20
O=C(C[C@@H]1C[C@H]2c3cc(NS(=O)(=O)c4ccccc4)ccc3O[C@H]2[C@@H](CO)O1)N1CCOCC1	-8	46	·	·	·	·
